# According to PubChem BioAssay AID1508600 (Functional Genomics Laboratory (NCATS/FGL), 2020):
# Out of some 53,000 sequences screened, about 3,700 (7%) were called active.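 The calls were made as follows: active = gene knockdowns whose robust z-score for IL-1 alpha signal is at least 2 or at most -2, so actives lie on both sides; inactive = the rest.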 The sample as a whole holds a higher share of actives than the screen did.
# Assay: Components of the Cytosolic LPS Sensing Pathway: Gene Identification via Genome-wide siRNA Screen;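 also: robust z of the log signal after scaling to non-targeting control siRNA wells of the plate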
# Settings: RAW264.7 macrophages, IL-1a HTRF, actives lie on both sides, screened at 100 nM (by protocol), cells primed 5 h with Pam3CSK4 first
# Outline: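 Mouse macrophage line RAW264.7 is transfected with siRNA (100 nM final), grown 48h, primed with TLR ligand Pam3CSK4 5 h and given intracellular LipidA 24 h. IL-1a in supernatant is read by HTRF and viability by luminescence.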
row,Sequence,z-score
1,GGCUCAUGGUUAUUGUAAUTT against Olfr1198,-0.385 (inactive)
2,GGUUCUUCAGGCCACUGAUTT against Dnaaf2,0.982 (inactive)
3,CCUUGGACUGAUAUUAGCUTT against Dtx3,0.0235 (inactive)
4,GUUUGAGUCUGGAGACGUGTT against Commd4,0.917 (inactive)
5,CAAGAAGGUCAUGUUAUUGTT against Olfr106-ps,0.495 (inactive)
6,GCUUCAAGCCAUCCGAAUATT against Cfap36,0.886 (inactive)
7,GGAGAAGAGUUAUUGGAUATT against Dnajb4,0.901 (inactive)
8,GGAAUUCCAAUGUUACCAUTT against Meltf,3.35 (active)
9,GGCUUUGGCAUGAUUGGCCTT against Tmem214,-2.72 (active)
10,GGGCCAACCCAGAAAAACATT against Plekha7,-0.515 (inactive)
11,CCACCUACGUCAACACUAATT against Kcnh6,-1.8 (inactive)
12,GGACAUGAACCUCUUCAAATT against Fads2,0.632 (inactive)
13,CCAGCUAGUGAUGUCAAAATT against Bri3bp,-0.0406 (inactive)
14,GGCUUCAAAACAUUUUCAGTT against Kansl1l,2.81 (active)
15,GCAGUUAACUACGUUGCAATT against Zranb2,-0.44 (inactive)
16,GGACAACUCGAGUCUUAAATT against Poln,1 (inactive)
17,CCGUCGUGGGUGAUAUCAUTT against 2310022A10Rik,-0.0389 (inactive)
18,GGUACCAUAUCUGUGAACATT against Nrxn3,-1.25 (inactive)
19,GGAUUCCCUGUAUGCCCAATT against Rpl36al,-0.23 (inactive)
20,GCCUGUGUGCUGUUGUGUUTT against Krtap5-1,1.33 (inactive)
21,GGAUAAGAAGAUGAGGCAGTT against Mns1,-0.0977 (inactive)
22,GGGAAGUUGUCCUUGAAGATT against Cd36,-0.037 (inactive)

row,Sequence,z-score
1,GGGAGAAAAUUGGCUUAGATT against Dclre1b,0.424 (inactive)
2,GGCCACCGUUCAAAAAAUUTT against Dctn5,-0.226 (inactive)
3,GGAGCUGAAGCCAUUCAACTT against Gpx6,2.08 (active)
4,CCGUGUGACAUUUGAGUAUTT against Crhbp,1.42 (inactive)
5,GCACAACCAUAAUUCCAAATT against Olfr828,-0.343 (inactive)
6,GGCUAUCAUGAACUUGGAUTT against Gpd2,-0.57 (inactive)
7,GGCUUCUAAGCAUACUCAGTT against Iqsec1,-0.257 (inactive)
8,GGUGAGGAGGAAAUCCUGCTT against Rdh10,-1.21 (inactive)
9,GGUUGAAAAUGUUGUCAGGTT against Atpsckmt,-0.733 (inactive)
10,GGACCUCAGUCACUUCCAATT against Etv4,2.93 (active)
11,GGACUUCUCCUUUAAUAAUTT against Cox7a2l,-0.494 (inactive)
12,GCCGACAGAUUGAAAUUCGTT against Supv3l1,2.79 (active)
13,GCGUGGUUUCUGAAUACAUTT against Nt5e,6.67 (active)
14,GGAAAAGCUGGAGGAAGACTT against Tef,0.525 (inactive)
15,GGAGAUUCAGAAUUACUGATT against Krit1,-0.818 (inactive)
16,CCUACGACUUCUACUACAUTT against Chst8,1.69 (inactive)
17,GCCUUUAAUACAUAGGCUUTT against Cxcl9,-0.381 (inactive)
18,GGUAUGUCUAAGAAAACCATT against Pi4ka,0.173 (inactive)
19,GUGGCAGCUGACAUGAAUGTT against Plac8,-0.138 (inactive)
20,GGAGCAGUUACAGGAAAUCTT against Cdr2,-2.11 (active)
21,GGUCGACUUAAGAUAAUAATT against Itgb6,-0.294 (inactive)
22,GGACCUUAAGAGAUAUCAATT against Acsm4,2.9 (active)

row,Sequence,z-score
1,GGAUCUAUAAGGACUACAUTT against Bmp7,4.01 (active)
2,GGAACAUCCAGUCUCUCACTT against Fbxo31,0.244 (inactive)
3,GCAGAUAGCCCACGUCAUUTT against Nfkb2,0.881 (inactive)
4,GCUUGCCUGACCUGAAACATT against Apool,-2.38 (active)
5,GCUCAAAGGACCUCUGAGCTT against Slc29a2,-1.28 (inactive)
6,GGAGGGACAUGAUUUUGAATT against Pfkfb2,2.22 (active)
7,GGCUUUAGAGAAAGAAGUATT against Med4,1 (inactive)
8,GCCUCUUCGAACUCACUAUTT against St6galnac3,-0.807 (inactive)
9,GCAGACAGCUUCUCACUAUTT against Tmem114,-0.431 (inactive)
10,GGUGGACCUGAAACGUAGCTT against Inhbb,0.878 (inactive)
11,GGGAAACUCGAGAUGUGCATT against Ankmy2,0.944 (inactive)
12,GGUGCCAAUCAUUGUUAUGTT against Kcnv1,1.73 (inactive)
13,GGACGUGUACAUUGUCAAGTT against Unc5a,2.07 (active)
14,GGCUUUCACGCUUUGACAATT against Ap1m2,0.209 (inactive)
15,GGCUGUGCUACAGUUUCUCTT against Get4,-0.498 (inactive)
16,CGUGGAUAAAGAUAACCCGTT against Znrd2,-0.117 (inactive)
17,GCCAUUGGAGUAUAUCUUGTT against Olfr873,-0.273 (inactive)
18,GGUGCUACCUCUAGAUAUUTT against Utp3,1.96 (inactive)
19,GCGUAAAUCUCCACACUACTT against Vmn1r54,-1.57 (inactive)
20,CGUAAGAUUGACUCUAGUATT against Prl6a1,0.326 (inactive)
21,GGUUAAUAAUGCGACAGCATT against Rbfox1,0.00257 (inactive)
22,CGUAAUCUUCAUCUUAGUATT against Olfr613,0.601 (inactive)

row,Sequence,z-score
1,GGCAAAUGUAGACAUGUAUTT against Defb44-ps,-0.0483 (inactive)
2,GGAGAACACUUUAAUGCUGTT against Ovch2,0.00992 (inactive)
3,GAGUUCGAUGUUCAGGAGCTT against Ndrg1,-0.354 (inactive)
4,GGACAAGAAGGAAAAGAAATT against Brd4,-3.25 (active)
5,CGAGUGUGAGCUACAGCGUTT against Agrn,2.74 (active)
6,GCAAGUCAGCUACAACUGUTT against Rnasek,0.0313 (inactive)
7,GCAAUUUCUGUGUGAAGAATT against Ahcyl1,-0.705 (inactive)
8,AAAAAUGUCGGAUUCCCAATT against Adgrf3,-0.121 (inactive)
9,GCCACUACUAAUAGCAUGUTT against 5330438I03Rik,-1.68 (inactive)
10,GGUACCUGAGUCCAUCUCATT against Sntb1,-0.219 (inactive)
11,CCACGUAGGUAAGUGUAGGTT against Oard1,0.81 (inactive)
12,GCCAAACUUACGUUUUUGATT against Trak2,0.81 (inactive)
13,GGAAAGAUGUGGAAGUAAATT against Erc1,-0.977 (inactive)
14,GGAAGAAAAACAGAGGAGATT against Cts7,-0.877 (inactive)
15,GCAGAUAGAAGACUGGAAUTT against 1700024G13Rik,0.424 (inactive)
16,GCCGGCCAGAAUAUACAUUTT against Fndc10,0.415 (inactive)
17,GGCACAUGAGACAGCUUUUTT against Tmem160,0.0311 (inactive)
18,AUGUGGCAAAACCUUUGCATT against Zfp960,0.615 (inactive)
19,GGACAAUAGGAGCCUUUAATT against Vmn1r211,0.125 (inactive)
20,GGAAUCUGAAUUUUUGUGUTT against Commd1,-0.576 (inactive)
21,GCCAAUUGAGUCGUCUAUCTT against Rps6ka1,2.41 (active)
22,GGGAUUUCUGGAGAAAAUGTT against Csta2,-0.872 (inactive)

row,Sequence,z-score
1,CCAUCAUUGCUCGUAUUGGTT against Olfr656,-2.9 (active)
2,CCAAGAUUAACCAUAACACTT against Mrpl50,0.017 (inactive)
3,GGAAUGGUAAUGCUAUUGGTT against Tmem39a,0.169 (inactive)
4,GCCUUGACCUGAUUUCUACTT against Tas2r131,-0.525 (inactive)
5,CGUGAAGAUUGACGUGUUUTT against Pcyox1,1.06 (inactive)
6,GGUCAAUGCUGUUUUUGUUTT against Mxi1,2.41 (active)
7,GGCAGUGAAGAGAAGAAGUTT against Trub2,-0.835 (inactive)
8,GGUCAUUCAGCUGGAAGAUTT against Zfp143,-1.07 (inactive)
9,GCUACAGUUUGUGGGUGACTT against Zmynd15,0.11 (inactive)
10,GGGCGACAUCUUUAGCAAATT against Sh3bp4,-0.0472 (inactive)
11,GCCCUUGGAAUUUACCACUTT against Aldh8a1,-0.546 (inactive)
12,CCAAUUGGAAGAAUCCAGGTT against Gsdmc3,-0.542 (inactive)
13,GGGUACAACUCUUUGAAGATT against Mnat1,0.535 (inactive)
14,GGGAAGUUUGGUUCUUUGGTT against Msn,0.749 (inactive)
15,GGGACCCAAGGAUAUGAAUTT against Rbsn,0.6 (inactive)
16,GGCAAUGAUGAUCUCCUCUTT against Htra3,0.434 (inactive)
17,GGACAGACAAAUACAAGAGTT against Tmco1,0.428 (inactive)
18,GGGAAGCUUUACUUUUUAATT against Mapk4,2.05 (active)
19,GGCAACAUUGAACAUGCCUTT against Stambp,-1.76 (inactive)
